Screening data: PubChem, Broad Institute
Sampled rows, rich in hits. Any-hit rate of the full collection: about 3.1%.
dFosB activator – enhances mouse delta FosB homodimer DNA binding; P13346; purified delta FosB, TAMRA-CDK5 oligo fluorescence polarization; percent of positive-control signal above neutral wells; activation, % at 25 µM; 0.99% of 340,000 active;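 active means mean activation above about 17%, with every replicate also reaching it, limit read from the data, passing the limit was not always enough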
MLL AF4-AF9 inh – inhibitors of human MLL-AF4/AF9 interaction. AID 651704. 0.47% of 350,000 active. inhibition, % at 10 µM. AlphaScreen, biotin-AF4 peptide binding to FLAG-AF9;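 active means every replicate reaching a set inhibition limit, whatever the replicate mean, cut at about 25% in these data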
INS-1E GSIS act – GLuc luminescence reporter in INS-1E cells, primary screen for activators of glucose-dependent secretion of insulin | AID 743287 | activation, % at 16.6 µM | INS-1E GLuc reporter insulin secretion, 2-3 h | 0.61% of 370,000 active;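 active means lowest replicate activation of at least 40%, so every replicate reaches that level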
DENV2 CPE rescue – DENV2-induced cell death inhibition; DENV2-infected cells, cytopathic effect rescue, plate reader; 1.7% of 350,000 active; CPE inhibition, % at 9.99 µM; AID 651640; in the data active means CPE inhibition above about 20%, passing the limit was not always enough; tested in BHK-21 cells
RAD54 inh – inhibitors of human RAD54 branch migration | Q92698 | RAD54 Holliday junction branch migration, FAM/BHQ fluorescence | inhibition, % at 10.4 µM | 0.14% of 360,000 active | AID 602329;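 active means mean normalized replicate activity at least 40 and at least half of replicates scoring 40 or more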;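 further: inhibitors cause a drop in the FAM fluorescence signal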
RAD52 inh – inhibitors of human RAD52 DNA annealing; P43351; recombinant RAD52 DNA annealing, FRET fluorescence; inhibition, % at 18.7 µM; 0.46% of 360,000 active; AID 651710;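 active means every replicate showing at least 50% inhibition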
Target sequence (P43351 whole entry, looked up): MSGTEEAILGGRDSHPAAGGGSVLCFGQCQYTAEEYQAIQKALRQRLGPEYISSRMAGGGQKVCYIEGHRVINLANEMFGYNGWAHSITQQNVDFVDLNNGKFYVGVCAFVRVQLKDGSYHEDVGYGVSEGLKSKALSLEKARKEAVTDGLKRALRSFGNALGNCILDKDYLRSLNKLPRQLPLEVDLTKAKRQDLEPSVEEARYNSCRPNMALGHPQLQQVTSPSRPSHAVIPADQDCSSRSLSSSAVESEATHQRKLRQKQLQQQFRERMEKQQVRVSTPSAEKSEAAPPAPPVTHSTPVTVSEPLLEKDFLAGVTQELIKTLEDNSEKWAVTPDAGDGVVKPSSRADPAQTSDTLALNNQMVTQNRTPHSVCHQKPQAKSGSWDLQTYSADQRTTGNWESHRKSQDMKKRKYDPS
Numbers stand for hits; – = inactive; · = no result given; ! = a repeat was not active.

SMILES	dFosB activator	MLL AF4-AF9 inh	INS-1E GSIS act	DENV2 CPE rescue	RAD54 inh	RAD52 inh
O=C1Nc2ccccc2SC1c1ccccc1 (stereo not drawn)	–	–	–	25.0	–	–
CCC(=O)N(C)C[C@@H]1Oc2cc(-c3ccncc3)ccc2S(=O)(=O)N([C@H](C)CO)C[C@@H]1C	·	–	–	–	–	–
CCC(=O)Nc1ccc2c(c1)OC[C@@H](C)N(C(=O)C1CC1)C[C@H](C)[C@@H](OC)CN(C)C2=O	·	–	–	–	–	–
Cc1ccc(C)c(NC(=O)Cc2coc3cc4c(cc23)CCC4)c1	–	·	–	·	–	·
CCOC(=O)CNC(=O)N1CCc2ccc(NC(=O)c3ccccc3OC)cc2C1	–	–	·	–	–	–
COc1ccc(NC(=O)Nc2ccc3c(c2)C(=O)N([C@H](C)CO)C[C@@H](C)[C@@H](CN(C)Cc2ccccc2)OCCCC[C@@H](C)O3)cc1	·	–	–	–	–	–
Cc1ccccc1S(=O)(=O)N1C[C@@H]2N[C@H](C1)C2c1ccc(-c2ccc(C#N)cc2)cc1 (stereo partly drawn)	·	–	–	–	·	72!
COc1ccc(/C=N/n2c(=O)[nH]c3c([nH]c4ccc(F)cc43)c2=O)cc1CN1CCCCC1	31	–	–	–	–	–
COc1ccc(N2CCN(Cc3cc4c(cc3Br)OCCO4)CC2)cc1	–	26.9	–	–	–	–
C[C@@H]1CCCCO[C@H](CN(C)S(=O)(=O)c2ccccc2)[C@@H](C)CN([C@@H](C)CO)C(=O)c2cc(NS(=O)(=O)c3ccc(F)cc3)ccc2O1	·	–	–	25	·	–
COCC(=O)Nc1ccc2c(c1)C(=O)N(C)[C@@H]1CC[C@@H](CC(=O)NCCc3ccncc3)O[C@@H]1CO2	·	–	–	–	–	–
C[C@@H]1CCCCO[C@H](CN(C)C(=O)Nc2ccc(F)cc2)[C@@H](C)CN([C@H](C)CO)C(=O)c2cc(NS(=O)(=O)c3cccs3)ccc2O1	·	–	–	22	–	–
CN(C)CCCNC(=O)C[C@@H]1C=C[C@@H](NC(=O)Cc2cccnc2)[C@H](CO)O1	·	–	–	–	–	–
Cc1noc(C)c1S(=O)(=O)Nc1ccc2c(c1)CC(=O)N([C@@H](C)CO)C[C@H](C)[C@H](CN(C)Cc1ccc(C(=O)Nc3ccccc3N)cc1)O2	·	–	–	61	·	–
O=S(=O)(O)c1cc(O)c(N=Nc2ccc(O)cc2O)c2ccccc12	–	34	–	–	–	–
Cc1ccc(S(=O)(=O)Nc2ccc3c(c2)CC(=O)N([C@@H](C)CO)C[C@H](C)[C@H](CN(C)C(=O)Nc2c(C)noc2C)O3)cc1	·	–	–	–	–	–
C[C@H]1CCCCO[C@H](CN(C)C(=O)Nc2ccc3c(c2)OCO3)[C@@H](C)CN([C@@H](C)CO)C(=O)c2cc(NC(=O)Nc3ccc(F)cc3)ccc2O1	·	–	–	–	–	–
COc1ccc2c3c(n(C)c2c1)[C@@H](CO)N(C(=O)CN(C)C)CC31CCN(C(=O)CN(C)C)CC1	·	–	–	–	·	–
Cn1c(=O)c2nc(Cl)c(-c3ccccc3)nc2n(C)c1=O	–	–	–	55	·	–
CC/C(O)=C1\C(=O)CC(C)(C)CC1=Nc1ccccc1C	–	·	73	·	·	·
COc1ccccc1-c1ccc([C@@H]2[C@H]3CN(C(=O)c4ccncc4)CCCCN3[C@H]2CO)cc1	·	–	–	–	–	–
O=C(N[C@H]1CC[C@H](CC(=O)N2CCCCC2)O[C@@H]1CO)c1ccccn1	·	–	–	28	·	–
O=C(NC(=S)Nc1cccc(NC(=O)c2ccccc2Cl)c1)c1cccs1	–	–	–	–	–	–
Cc1ccc(S(=O)(=O)N(C)C[C@H]2Oc3c(NC(=O)c4ccncc4)cccc3C(=O)N([C@H](C)CO)C[C@@H]2C)cc1	·	–	–	–	–	–
O=C1CC(=O)Nc2cc(S(=O)(=O)NCc3cccs3)ccc2N1	–	–	41	–	–	–
C=CCNc1nc(Nc2ccc([N+](=O)[O-])cc2)nc(N2CCCC2)n1	62	·	–	·	·	·
COC(=O)C1=C(C)N(Cc2ccccc2C(F)(F)F)C(=NCc2cccc(C(F)(F)F)c2)NC1c1ccc(C(F)(F)F)cc1 (stereo not drawn)	·	·	103	–	·	–
Cc1cc(S(=O)(=O)NC(=O)[C@H]2O[C@@H](n3ccc(=O)[nH]c3=O)[C@H](O)[C@@H]2O)ccc1Br	·	·	–	20.1	·	–
COc1ccc2c3c([nH]c2c1)[C@H](CO)N(C(=O)CN(C)C)CC31CN(CC2CC2)C1	·	–	–	–	·	50
C=CCN1CCc2cc(O)c(O)cc2C(c2ccccc2)C1 (stereo not drawn)	–	–	·	–	–	–
